Experimental data published in PubChem BioAssay (NCI).
About 83,000 compounds went through this panel and 20% of them were active in at least one assay; those are over-represented in the sample as a whole.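 Cells were grown in 96-well plates and exposed to the test compound at a single concentration for 48 hours; results are reported as percent growth, with values below 10 considered active.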 Calls of active or inactive are those of the source.

The compounds below were run on NCI-H23 lung (assay: NCI-60 one-dose screen, 48 h (100 = growth as untreated, 0 = no growth, -100 = all killed)). Conditions: 10 µM unless noted.

With CN1C(=O)CCC(N2C(=O)c3cccc(NCCOCCOCCNC(=O)c4cc5c(o4)C(=O)c4ccccc4C5=O)c3C2=O)C1=O (stereo not drawn) as the compound, how does the growth read?
Its growth is -52.7% (active).

CC/C=C/[C@@H]1C=C[C@@H]2CCC[C@H]2[C@@H]1CC[C@H](O)[C@H](C)N was tested. Which growth did it give?
The growth was -63.4% (active).

Cc1ccc2c(n1)C(=O)C(Oc1ccc(F)cc1)=CC2=O was tested. Which growth did it give?
Its growth is 94.9% (inactive).

How did the growth turn out when C/C(=N\NC(=O)Cn1c(-c2ccc(S(C)(=O)=O)cc2)nc2cc(Cl)ccc21)c1ccc(Cl)cc1 was run?
The growth was 83% (inactive).

For Nc1ccn(C2OC(F)(CO)C(O)C2F)c(=O)n1 (stereo not drawn), which growth is on record?
The growth was 10.3% (inactive).

With Cc1ccc(Nc2ccc(Nc3ccc(C)cc3S(=O)(=O)O)c3c2C(=O)c2ccccc2C3=O)c(S(=O)(=O)O)c1 as the compound, how does the growth read?
Its growth is 97.2% (inactive).

With Cc1ccc(NSc2ccccc2[N+](=O)[O-])cc1 as the compound, how does the growth read?
Its growth is 44.6% (inactive).

How did the growth turn out when Cc1cc(Cl)nc(N(CCCNc2ccnc3cc(Cl)ccc23)Cc2ccccn2)n1 was run?
The growth was 33.6% (inactive).

How did the growth turn out when O=C1NN(C(=O)c2ccc(O)cc2)C(c2ccccc2)=N/C1=C\c1cn(-c2ccccc2)nc1-c1ccccc1 was run?
Its growth is 98.3% (inactive).

N#Cc1c(NC(=O)c2cccc(C(F)(F)F)c2)sc2c1CCC(=O)C2 was tested. Which growth did it give?
The growth was 0.847% (active).

Which growth does the source give for CCN(CC)N=Nc1nn(C(=O)Nc2ccc(Cc3ccccc3)cc2)c2ccc(Cl)cc12 here?
The growth was 90.4% (inactive).

Which growth does the source give for Cc1ccc(C)c2c1C(=O)OC2=O here?
The growth was 95.5% (inactive).

For C=C(C)[C@@H]1CC[C@]2(CNCCO)CC[C@]3(C)[C@H](CC[C@@H]4[C@@]5(C)CCC(N)[C@@](C)(CO)[C@@H]5CC[C@]43C)[C@@H]12 (stereo partly drawn), which growth is on record?
The growth was 46.8% (inactive).

How did the growth turn out when C=CC(=O)Nc1cccc(C)c1Nc1cc(-c2cccnc2Cc2c(C)c(OC)cc(OC)c2C)ncn1 was run?
Its growth is 54.4% (inactive).

Which growth does the source give for O=C(CC12CC3CC(CC(C3)C1)C2)NCCOCCOCCOCCNC(=O)c1cc2c(o1)C(=O)c1ccccc1C2=O here?
The growth was -47.6% (active).

With COc1cc(-c2ccc(N=Nc3c(O)c(C(=O)Nc4ccccc4OC)cc4ccccc34)c(OC)c2)ccc1N=Nc1c(O)c(C(=O)Nc2ccccc2OC)cc2ccccc12 as the compound, how does the growth read?
Its growth is 93.5% (inactive).

For C=CCOc1cccc(/C=C2\SC(=Nc3ccc(O)cc3)NC2=O)c1, which growth is on record?
Its growth is 40.2% (inactive).

How did the growth turn out when CC(C)CCC[C@@H](C)[C@H]1CCC2C3=CCn4c(=O)ccc(=O)n4C3CC[C@@]21C (stereo partly drawn) was run?
Its growth is -55.4% (active).

COc1ccccc1C(=O)NC(=S)Nc1ccc(-c2nc3ccccc3[nH]2)cc1 was tested. Which growth did it give?
The growth was 58.4% (inactive).

COC(=O)[C@]12CC[C@@H](C)[C@H](C)[C@@H]1C1=CC[C@@H]3[C@@]4(C)C(C=O)=C[C@@](C)(CO)C4=CC[C@@]3(C)[C@]1(C)CC2 was tested. Which growth did it give?
The growth was 31.7% (inactive).

For O=C(NCCOCCOCCNc1cccc2c1C(=O)N(C1CCCNC1=O)C2=O)c1cc2c(o1)C(=O)c1ccccc1C2=O (stereo not drawn), which growth is on record?
Its growth is -42.8% (active).

O=C1NC(=S)S/C1=C\N1N=C(c2ccc(Cl)cc2)CC1c1ccc(F)cc1 (stereo not drawn) was tested. Which growth did it give?
Its growth is 91.3% (inactive).

Cc1nc2ccc(C(=O)NCc3cc(C(=O)O)c(C)o3)cc2nc1C was tested. Which growth did it give?
Its growth is 101% (inactive).

N=C(N)c1ccc(-c2ccc(-c3ccc(Cl)cn3)s2)cc1 was tested. Which growth did it give?
Its growth is 67.8% (inactive).

The compounds below were run on NCI-H226 lung in the same assay as above. Conditions: 10 µM unless noted.

With NC(=S)N/N=C/C(=O)O as the compound, how does the growth read?
Its growth is 96.2% (inactive).

How did the growth turn out when CS(=O)(=O)c1ccc(-c2[nH]c3ccc(F)cc3c2/C=N/NC(N)=S)cc1 was run?
The growth was 63.1% (inactive).

For O=[N+]([O-])c1ccc(-c2cc3c(Nc4ccc(Cl)c(C(F)(F)F)c4)ncnc3s2)cc1, which growth is on record?
Its growth is 20.1% (inactive).

With COC(=O)c1ccc(CSc2nnc(-c3ccncc3)o2)cc1 as the compound, how does the growth read?
Its growth is 102% (inactive).

With NS(=O)(=O)Oc1ccc(NC(=O)C23CC4CC(CC(C4)C2)C3)cc1Cl as the compound, how does the growth read?
Its growth is 91.3% (inactive).

For O=C1N(c2ccccc2)C(=S)N[C@]12[C@H](c1ccccc1)C1CCCN1[C@]21C(=O)NC2C=CC(Cl)=C[C@H]21 (stereo partly drawn), which growth is on record?
The growth was 82.5% (inactive).

With COc1ccc(-c2nc3ncccn3c2/C=C/C(=O)c2cc(OC)c(OC)c(OC)c2)cc1 as the compound, how does the growth read?
Its growth is -24.4% (active).

For N#C/C(=C\c1ccc(Br)cc1)n1nnc2cc(Cl)c(Cl)cc21, which growth is on record?
Its growth is 36.3% (inactive).

How did the growth turn out when O=S(=O)(Cc1ccccc1)c1nc2ccccc2s1 was run?
Its growth is 82.9% (inactive).

COc1ccc(-c2nnc(-c3ccc4c(c3)nc(-c3ccccc3)n4C3CCCCC3)o2)cc1 was tested. Which growth did it give?
The growth was 46.4% (inactive).

How did the growth turn out when CN1CCC(=C2c3ccccc3C=Cc3ccccc32)CC1 was run?
The growth was 96% (inactive).

How did the growth turn out when CNC(=O)NCC1OC(n2cnc3c(NC(=O)Nc4ccccc4)ncnc32)C2OC(C)(C)OC12 (stereo not drawn) was run?
The growth was 109% (inactive).

With COc1ccc(-c2cncnc2N)cc1OC as the compound, how does the growth read?
The growth was 107% (inactive).

How did the growth turn out when O=[N+]([O-])c1ccccc1C(O)Cc1ccc2ccccc2n1 (stereo not drawn) was run?
The growth was 83.5% (inactive).

Which growth does the source give for CCn1c(Sc2nnc(NC(C)=O)s2)nc2c1c(=O)n(C)c(=O)n2C here?
Its growth is 93.9% (inactive).

For CN1C(=O)CCC(N2C(=O)c3cccc(NCCOCCOCCNC(=O)c4cc5c(o4)C(=O)c4ccccc4C5=O)c3C2=O)C1=O (stereo not drawn), which growth is on record?
The growth was -72.1% (active).

How did the growth turn out when CC/C=C/[C@@H]1C=C[C@@H]2CCC[C@H]2[C@@H]1CC[C@H](O)[C@H](C)N was run?
The growth was 91.5% (inactive).

How did the growth turn out when Cc1ccc2c(n1)C(=O)C(Oc1ccc(F)cc1)=CC2=O was run?
The growth was 76.5% (inactive).

Which growth does the source give for C/C(=N\NC(=O)Cn1c(-c2ccc(S(C)(=O)=O)cc2)nc2cc(Cl)ccc21)c1ccc(Cl)cc1 here?
Its growth is 79% (inactive).

With Nc1ccn(C2OC(F)(CO)C(O)C2F)c(=O)n1 (stereo not drawn) as the compound, how does the growth read?
The growth was 89.4% (inactive).

With Cc1ccc(Nc2ccc(Nc3ccc(C)cc3S(=O)(=O)O)c3c2C(=O)c2ccccc2C3=O)c(S(=O)(=O)O)c1 as the compound, how does the growth read?
The growth was 96.9% (inactive).

How did the growth turn out when Cc1ccc(NSc2ccccc2[N+](=O)[O-])cc1 was run?
The growth was 65.5% (inactive).

Which growth does the source give for Cc1cc(Cl)nc(N(CCCNc2ccnc3cc(Cl)ccc23)Cc2ccccn2)n1 here?
Its growth is 65% (inactive).

With O=C1NN(C(=O)c2ccc(O)cc2)C(c2ccccc2)=N/C1=C\c1cn(-c2ccccc2)nc1-c1ccccc1 as the compound, how does the growth read?
The growth was 103% (inactive).

N#Cc1c(NC(=O)c2cccc(C(F)(F)F)c2)sc2c1CCC(=O)C2 was tested. Which growth did it give?
The growth was 13.6% (inactive).

With CCN(CC)N=Nc1nn(C(=O)Nc2ccc(Cc3ccccc3)cc2)c2ccc(Cl)cc12 as the compound, how does the growth read?
The growth was 84% (inactive).

For Cc1ccc(C)c2c1C(=O)OC2=O, which growth is on record?
Its growth is 98.4% (inactive).

Which growth does the source give for C=C(C)[C@@H]1CC[C@]2(CNCCO)CC[C@]3(C)[C@H](CC[C@@H]4[C@@]5(C)CCC(N)[C@@](C)(CO)[C@@H]5CC[C@]43C)[C@@H]12 (stereo partly drawn) here?
Its growth is 94.1% (inactive).

For C=CC(=O)Nc1cccc(C)c1Nc1cc(-c2cccnc2Cc2c(C)c(OC)cc(OC)c2C)ncn1, which growth is on record?
Its growth is 46.1% (inactive).

How did the growth turn out when O=C(CC12CC3CC(CC(C3)C1)C2)NCCOCCOCCOCCNC(=O)c1cc2c(o1)C(=O)c1ccccc1C2=O was run?
The growth was -73.6% (active).

How did the growth turn out when COc1cc(-c2ccc(N=Nc3c(O)c(C(=O)Nc4ccccc4OC)cc4ccccc34)c(OC)c2)ccc1N=Nc1c(O)c(C(=O)Nc2ccccc2OC)cc2ccccc12 was run?
The growth was 94.1% (inactive).

How did the growth turn out when C=CCOc1cccc(/C=C2\SC(=Nc3ccc(O)cc3)NC2=O)c1 was run?
Its growth is -9.25% (active).

Which growth does the source give for CC(C)CCC[C@@H](C)[C@H]1CCC2C3=CCn4c(=O)ccc(=O)n4C3CC[C@@]21C (stereo partly drawn) here?
The growth was -91.8% (active).

With COc1ccccc1C(=O)NC(=S)Nc1ccc(-c2nc3ccccc3[nH]2)cc1 as the compound, how does the growth read?
Its growth is 46.3% (inactive).

COC(=O)[C@]12CC[C@@H](C)[C@H](C)[C@@H]1C1=CC[C@@H]3[C@@]4(C)C(C=O)=C[C@@](C)(CO)C4=CC[C@@]3(C)[C@]1(C)CC2 was tested. Which growth did it give?
The growth was 58.5% (inactive).

For O=C(NCCOCCOCCNc1cccc2c1C(=O)N(C1CCCNC1=O)C2=O)c1cc2c(o1)C(=O)c1ccccc1C2=O (stereo not drawn), which growth is on record?
The growth was -79.8% (active).

For O=C1NC(=S)S/C1=C\N1N=C(c2ccc(Cl)cc2)CC1c1ccc(F)cc1 (stereo not drawn), which growth is on record?
The growth was 83.9% (inactive).

How did the growth turn out when Cc1nc2ccc(C(=O)NCc3cc(C(=O)O)c(C)o3)cc2nc1C was run?
Its growth is 100% (inactive).

N=C(N)c1ccc(-c2ccc(-c3ccc(Cl)cn3)s2)cc1 was tested. Which growth did it give?
Its growth is 83.8% (inactive).
